The list is not random: actives were taken first. Their share in the collection is about 3.8%.
Sfp PPTase inh: qHTS Assay for Inhibitors of Bacillus subtilis Sfp phosphopantetheinyl transferase (PPTase); 4'-phosphopantetheinyl transferase ffp (Bacillus subtilis), Q9F4F7; Biochemical Sfp PPTase activity, qHTS; Potency, µM, inactives show largest response in the series, negative = inhibition, actives largely listed as inhibitors; hit rate 3.5% among 310,000;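 further: the enzyme is Sfp with the accession as filed and its product quenches rhodamine fluorescence; 0% = enzyme reaction without inhibitor and -100% = no enzyme wells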
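With Hepes-Na pH 7.6 buffer containing 10 mM MgCl2, Sfp (15 nM) modified BHQ-2-YbbR (12.5 uM) using rhodamine-CoA (5 uM). Two reads 30 minutes apart at 525/598 nm yielded each well's rate.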
GCN5L2 inh: qHTS Assay for Inhibitors of GCN5L2. Potency, µM (top dose mostly 58.9 µM), for inactives: top-dose activity change, negative = inhibition, most hits filed as inhibitors. hit rate 0.21% among 390,000. AID 504327, 2011. GCN5L2 HAT assay, ThioGlo1 CoA-SH fluorescence. Histone acetyltransferase KAT2A (Homo sapiens), Q92830
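Enzyme at 20nM final was mixed with library compounds for 15 min at room temperature. Peptide H3(1-25) at 75uM, acetyl-CoA at 70uM and ThioGlo1 at 50uM were then added. Plates were read immediately and after 20 min (Ex340nm/Em540nm).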
rTrxR1 inhibitor: qHTS Assay for Inhibitors of Mammalian Selenoprotein Thioredoxin Reductase 1 (TrxR1): qHTS | hit rate 1% among 390,000 | Potency, µM (series often up to 114 µM), for inactives: at the highest dose activity change, negative = inhibition, most hits filed as inhibitors | Thioredoxin reductase 1, cytoplasmic (Rattus norvegicus), O89049 | recombinant rTrxR1, NADPH fluorescence consumption, selenite substrate; further: nearly all actives have a fitted effect of over 65% in size
Target sequence (O89049 whole entry, looked up): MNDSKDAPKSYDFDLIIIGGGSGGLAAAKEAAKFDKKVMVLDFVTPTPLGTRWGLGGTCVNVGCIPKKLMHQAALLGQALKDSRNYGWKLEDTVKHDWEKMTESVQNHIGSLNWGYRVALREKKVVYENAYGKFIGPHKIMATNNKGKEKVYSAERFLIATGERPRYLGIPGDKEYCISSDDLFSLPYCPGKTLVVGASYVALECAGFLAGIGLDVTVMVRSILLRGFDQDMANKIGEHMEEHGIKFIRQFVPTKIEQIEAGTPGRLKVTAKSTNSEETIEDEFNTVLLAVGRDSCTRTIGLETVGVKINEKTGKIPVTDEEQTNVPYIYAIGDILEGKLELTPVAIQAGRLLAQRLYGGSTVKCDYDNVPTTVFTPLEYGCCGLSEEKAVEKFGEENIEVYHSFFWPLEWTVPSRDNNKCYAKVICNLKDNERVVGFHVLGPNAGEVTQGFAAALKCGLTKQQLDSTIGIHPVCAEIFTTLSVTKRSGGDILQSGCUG
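Rat TrxR1 (90 nM in the dispensed reagent) was pre-reduced with 400 uM NADPH for 5 min at room temperature, then incubated with compound for 15 min. After 400 uM selenite was added, NADPH fluorescence (Ex 340/Em 450 nm) was followed for 8 min.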
TrxR1 substrate: qHTS Assay for Substrates of Mammalian Selenoprotein Thioredoxin Reductase 1 (TrxR1): qHTS; purified TrxR1 substrate turnover, NADPH consumption readout; Thioredoxin reductase 1, cytoplasmic (Rattus norvegicus), O89049; Potency, µM (highest dose often 114 µM), for the others: top-dose activity change, negative = substrate turnover; hit rate 0.01% among 390,000; further: nearly all actives have a fitted effect of over 50% in size
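Rat TrxR1, dispensed at 90 nM, was prereduced with 400 uM NADPH (final) for 5 min at ~22 deg C, then incubated with compound 15 min before 400 uM selenite. A first-read NADPH fluorescence drop versus no-compound background flagged substrates.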
VDR inh: Inhibitors of the vitamin D receptor (VDR): qHTS. Vitamin D3 receptor (Homo sapiens), P11473. VDR-SRC2-3 peptide fluorescence polarization, 2 h. Potency, µM, for inactives: max response, negative = inhibition, usual class: inhibitors. hit rate 0.93% among 400,000. AID 504847, 2011
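Fluorescence polarization assay measuring small-molecule disruption of VDR binding to the coregulator peptide SRC2-3. Compounds were pin-transferred (23 nl) into the reagent mix and incubated 2 h at room temperature before reading.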
GLS inh: qHTS for Inhibitors of Glutaminase (GLS) | GLS enzymatic activity, qHTS titration | hit rate 0.21% among 410,000 | Glutaminase kidney isoform, mitochondrial (Homo sapiens), O94925 | Potency, µM (top dose mostly 45.5 µM), for the others: at the top dose activity change, negative = inhibition, actives largely listed as inhibitors | AID 624170, 2012
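hKGA in 45 mM KH2PO4 pH 8.2, 0.02% Tween-20 with pin-transferred compounds; 1 mM L-glutamine (stock) plus glutamate oxidase/HRP/Amplex Red coupling added. Fluorescence read initially and after 30 min at RT.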
* = called active by the depositor; ? = inconclusive; nt = no result shown; ! = a repeat was not active; [ ] = dose if it differs, or a comment. The call rests on the fitted dose curve; in most records, active means well fitted curve in the direction sought with a large enough effect; inconclusive means small, poorly fitted or top-dose-only effect, or another doubt; inactive means no such curve, though single readings can be large; an effect the other way counts as inactive or inconclusive. Unless noted, on the % scale 0 is the no-effect control and ±100 the full control effect; potency means the concentration at half of the fitted maximal effect.

SMILES	Sfp PPTase inh	GCN5L2 inh	rTrxR1 inhibitor	TrxR1 substrate	VDR inh	GLS inh
CCOC(=O)C1CCN(CC(=O)c2c(C)[nH]c3ccccc23)CC1	13%	5%	-23%	7%	-5%	1%
Cc1ccc(S(=O)(=O)N2[C@@H](c3ccc(Br)cc3)C(C(=O)O)=CC[C@H]2c2ccc(Cl)cc2)cc1	nt	?	6%	3%	-26%	11%
Clc1ccccc1-c1cncnc1NCCN1CCOCC1	24%	-4%	nt	nt	-25%	nt
CC(=O)Nc1c(O)nc(SCC(=O)Nc2c(C)cccc2C)[nH]c1=O	79µM*	-2%[0.501 µM]	26%	12%	-8%	-1%
COc1ccccc1N(O)C1CC(=O)N(c2ccc(Br)cc2)C1=O (stereo not drawn)	-61%	-29%	45µM*	-9%	50µM*	-9%
Cc1cc2nc(-c3ccc(SCc4ccc(C#N)cc4)nc3)[nH]c2cc1C	5%	?	22%[57.1 µM]	10%[57.1 µM]	3%	-7%
Cc1ccc(CSc2nnc(SCC(=O)N/N=C/C=C/c3ccco3)s2)cc1	40µM*	-19%	-44%	14%[57.1 µM]	-17%	12%
O=c1nccc(N/N=C/c2cccc(O)c2)[nH]1	-8%	-2%	-5%	-10%	0%	-20%
O=C(O)CN1C(=O)/C(=C\c2cccc(OCc3ccc(Cl)cc3Cl)c2)SC1=S	79µM*	?	-6%	-6%	?	-6%
CC1(C)Cc2c(sc(NC(=O)C(=O)NCCCN3CCOCC3)c2C#N)CO1	16µM*	-1%	6%	-8%	-5%	22%
COc1ccc(C(=O)Nc2ccc(/C(C)=N/NC(=O)c3ccncc3)cc2)cc1	50µM*	-6%	nt	nt	nt	nt
CCCCC[C@@H](/C=C/C1C(=O)C=C[C@H]1C/C=C\CCCC(=O)OC)OC(C)=O (stereo partly drawn)	nt	nt	?	-7%	10µM*	0%
Cc1cccc(N2CCN(C(=O)CN3C(=O)C4CC=CCC4C3=O)CC2)c1C (stereo not drawn)	10%	-6%	-1%[57.1 µM]	-1%[57.1 µM]	7%	-5%
O=C(c1ccncc1)N1CCCC(N2CCN(c3ccc(F)cc3)CC2)C1 (stereo not drawn)	14%	-2%	-13%	-4%	-11%	10%
COC(=O)c1ccc2nc(NC(=O)CN3C(=O)CCC3=O)sc2c1	28µM*	-1%	1%[57.1 µM]	2%[57.1 µM]	-1%	47%
CCN(CC)C(=O)CN(C#N)c1nc(OC)nc(N(C)C)n1	-3%	-4%	3%[57.1 µM]	6%[57.1 µM]	-4%	-2%
COc1c2c(c(C(=O)/C=C/C(C)=C/c3ccccc3)c3c1OCO3)CCN(C)C2	-9%	nt	nt	nt	45µM*	nt
CCOc1ccccc1OCC(=O)NCc1ccco1	-17%	-8%	28µM*	7%	-2%	32%
CCn1c(=S)[nH]c2sc3c(c2c1=O)CCCC3	2%	-9%	?	1%	?	?
CCN1C(=O)/C(=C2/C(=O)N3c4c(cc(OC(C)=O)cc42)C(C)=CC3(C)C)SC1=S	7%	-1%	-7%[57.1 µM]	0%[57.1 µM]	4%	4%
COc1ccccc1-c1cc(=O)c2cc(O)ccc2o1	-3%	nt	nt	nt	nt	nt
COCCNc1ncnc2c1ncn2[C@H]1CN(CCc2ccccc2)C[C@@H](CO)O1	nt	nt	nt	nt	nt	-7%
COc1ccc(NC(=O)CSc2nnc(-c3ccco3)c(-c3ccco3)n2)cc1OC	35µM*	-11%	?	14%[0.457 µM]	3%	0%
CCOc1ccc(Oc2c(/C=N/NC(C)=O)c(C)nn2-c2ccccc2)cc1	-3%	-1%	9%	-4%	-2%	4%
Cc1ccc(N2C(=O)C3C4C=CC(CNC(=S)Nc5ccc(Cl)cc5)(O4)C3C2=O)cc1 (stereo not drawn)	40µM*	-11%	28µM*	-2%	-26%	-7%
SMILES	Sfp PPTase inh	GCN5L2 inh	rTrxR1 inhibitor	TrxR1 substrate	VDR inh	GLS inh
COc1ccccc1C(=O)C1CCCN(C(=O)c2ccc(Cl)cc2)C1 (stereo not drawn)	nt	nt	nt	nt	nt	-5%
CC(=O)N[C@H](C(=O)N[C@@H](C)C(=O)N[C@H](C#N)CC(=O)O)C(C)C	nt	0%	nt	nt	nt	nt
Cc1ccc(C)c(NC(=S)N2CCN(c3cccc(C(F)(F)F)c3)CC2)c1	22%	-1%	10%	-2%	8%	-1%
COc1ccccc1-c1noc2c1C(=O)N(Cc1cn(-c3ccc(Cl)cc3)nn1)CC2	nt	nt	nt	nt	nt	-2%
CCNc1nc(NCC)n2c(SCC(=O)Nc3ccc(Br)cc3F)nnc2n1	nt	-14%	19%[57.1 µM]	6%[57.1 µM]	71µM*	20%
Cc1ccnc(SCC(=O)c2cccs2)n1	-16%	-2%	-16%	-9%	6%	5%
O=S(=O)(Nc1ccc2nc(-c3ccc(Br)o3)[nH]c2c1)c1ccccc1	50µM*	-4%	nt	nt	nt	nt
O=C(c1ccccc1)c1ccccc1N1C(=O)C=CC1=O	1.3µM*	?	2.2µM*	13%[57.1 µM]	25µM*	?
COc1ccc(-c2cnc(C)o2)cc1S(=O)(=O)Nc1cccc(C(F)(F)F)c1	nt	-7%	-5%[57.1 µM]	-3%[57.1 µM]	6%	2%
C#CCOCCOCCOCCNc1nc(N2CCN(C(=O)C(Cc3cc4ccccc4[nH]3)n3cc(C(N)C(C)CC)nn3)CC2)nc(N2CCN(C(=O)C(Cc3cc4ccccc4[nH]3)n3cc(C(N)C(C)CC)nn3)CC2)n1 (stereo not drawn)	18µM*	0%	?	0%	38%	2%
O=C(NCc1ccco1)C1c2ccccc2Oc2ccccc21	40µM*	-3%	6%[57.1 µM]	-3%[57.1 µM]	-23%	-24%
CCC(=O)Nc1cccc(C2=NOC3(C2)C[C@@H](C(N)=O)N(C(=O)C2(C)CC2)C3)c1 (stereo partly drawn)	-15%	4%	11%	8%	12%	1%
O=C(Nc1cnn(Cc2ccc(Cl)cc2)c1)c1cccs1	-5%	-9%	14%	-5%	?	?
Cn1c(N)c(C(=O)COC(=O)c2ccc(OC(F)F)cc2)c(=O)n(C)c1=O	nt	-5%	24%	-5%	-7%	-2%
COc1ccc(NC(=O)Nc2sc(NS(=O)(=O)c3ccccc3)nc2C)cc1	45µM*	-19%	?	3%	33%	8%
CCOC(=O)c1c(NC(=O)c2cc(-c3ccc(Cl)s3)nc3ccccc23)sc(C(N)=O)c1C	4%	34%	-2%	2%	3%	-11%
